We go through 33 compounds from PubChem BioAssay (NCI).

SMILES strings stand for the structures. Values joined by “and” are separate entries in the source; they are usually repeats but may differ in a detail not shown here. Equal values may be shown once. The panel holds about 79,000 compounds, 15% with a hit somewhere; the sample as a whole holds those more often. Some structures have more than one record in an assay (separate samples or runs), and their calls can disagree. Active and inactive are the calls of the source. Rule as the data show it: active = growth inhibition above about 70%; inactive = the rest.

One assay is described as follows: NCI Yeast Anticancer Drug Screen. Data for the sgs1 mgt1 strain (AID 161).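 Also: 0% = growth of cultures given vehicle only.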 Conditions: S. cerevisiae sgs1 mgt1 strain, at 50.0 µM (retest, dose inferred, filed as 5.0), stronger effect = higher value. In outline:
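Mutant yeast exposed to compound; growth scored against vehicle-only wells.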
Regarding `COc1ccc2[nH]c3c(C)c4ccncc4c(C)c3c2c1`, the growth inhibition was 99% (active).
On the same count and under the same terms, under `Cc1cc(NS(=O)(=O)c2ccc(N=Nc3cc(N=Nc4ccc(S(=O)(=O)Nc5cc(C)nc(C)n5)cc4)c4c(NC(=O)C(Cl)Cl)cccc4c3OC(=O)C(Cl)Cl)cc2)nc(C)n1` (tested in a mixture with another compound) stands 79% (active); under `Oc1cc2c(cc1C(c1ccc3c(c1)OCO3)N1CCN(C(c3ccc4c(c3)OCO4)c3cc4c(cc3O)OCO4)CC1)OCO2` (stereo unspecified), 98% (active).
Same read-out and setting: then `O=[N+]([O-])c1ccc(N/N=C/CC(O)(C(F)(F)F)C(F)(F)F)c([N+](=O)[O-])c1`, with 97% (active).
On the same count and under the same terms, then `CCCc1cc(=O)oc2c3c(c4c(c12)OC(C)(C)CC4)O[C@@H](C)[C@H](C)[C@H]3O`, with 93% (active); and `O=Cc1cc(Br)ccc1O`, with 73% (active) and 68% (inactive); and `Cc1n(-c2ccccc2)c2c([n+]1Cc1ccc([N+](=O)[O-])cc1)C(=O)c1ccccc1C2=O`, with 98% (active).
As to `Nc1ncnc2c1ncn2CCCl`, the growth inhibition was 10% (inactive).
Same read-out and setting: under `CN(C)CCCN=c1c2ccccc2n(O)c2cccc([N+](=O)[O-])c12` stands -1% (inactive); under `CCOc1ccc2ccccc2c1C(Cc1ccc(Cl)cc1)NCCO` (stereo unspecified), 2% (inactive).
On the same count and under the same terms, then `COc1ccc(Oc2ccccc2N)cc1`, with 93% (active); and `O=C1C(Cl)=C(Cl)C(Cl)(Cl)C(Cl)=C1Cl`, with 99% (active).
In the case of `CCC(C)(C)c1cc(O)c(C(C)(C)CC)cc1O`, the growth inhibition was 91% (active).
Still for that read-out and setting: then `CC[C@](O)(CC(=O)O[C@H]1C(=O)O[C@@H]2C[C@H]3C(C)=CC(=O)[C@@H](O)[C@]3(C)[C@H]3[C@@]4(O)OC[C@]32[C@@H]1[C@@H](C)[C@H]4O)C(C)C`, with 98% (active).
On the same count and under the same terms, under `Nc1ccccc1Oc1ccc(Cl)cc1Cl` stands 98% (active).
Still for that read-out and setting: under `O=C1Nc2ccccc2C1(O)C/C(=N/O)c1ccc2ccccc2c1` (stereo unspecified) stands 51% (inactive); under `NNC(=O)c1ccc(NC(=O)CSc2nc3ccccc3s2)cc1`, 59% (inactive); under `C[C@H]1CC[C@H]([C@@H](C)[C@H]2[C@@H](O)C[C@H]3[C@@H]4CC[C@H]5C[C@@H](O)CC[C@]5(C)[C@H]4CC[C@]23C)NC1`, 98% (active) and 94% (active).
As to `CC(C)(c1ccc(O)cc1)c1ccc(O)cc1`, the growth inhibition is 75% (active) and 51% (inactive).
Same read-out and setting: then `O=C1/C(=C/c2ccc(Cl)cc2)CNC/C1=C\c1ccc(Cl)cc1`, with 88% (active) and 91% (active); and `CCN(CC)c1ccc(/C=C/c2ccnc3ccccc23)cc1`, with 94% (active) and 98% (active); and `Oc1ccc(/C=N/NC(=S)NN2CCOCC2)nc1`, with 95% (active).
On the same count and under the same terms, under `COc1ccc(-c2c(C#N)c(-c3ccc(C)cc3)n(NS(=O)(=O)c3ccccc3)c(=O)c2C#N)cc1` stands 75% (active); under `c1ccc(-c2[nH]c3ccccc3c2-c2ccccn2)cc1`, 23% (inactive); under `Nc1cc2c(cc1Cl)[nH]c(=O)c1cc(Cl)ccc12`, 17% (inactive).
Still for that read-out and setting: under `C1=C(c2ccccc2)N(CCc2ccccc2)C(c2ccccc2)=CN1Cc1ccccc1` stands 97% (active); under `COC(=O)c1nnn(-c2ccc(S(N)(=O)=O)cc2)c1N`, -20% (inactive); under `O=C1C(CN2CCOCC2)CCCC1CN1CCOCC1` (stereo unspecified), 96% (active).
In the case of `O=Cc1cc([N+](=O)[O-])cc(CCl)c1O`, the growth inhibition is -8% (inactive).
Regarding `CCOC(=O)c1ccc(NCc2ccc3ccccc3n2)cc1`, the growth inhibition is 44% (inactive).
Same read-out and setting: then `OC(c1nc2ccccc2[nH]1)C(O)C(O)C(O)c1nc2ccccc2[nH]1` (stereo unspecified), with 1% (inactive); and `O=[N+]([O-])c1ccc(N/N=C(/C=N/Nc2ccc([N+](=O)[O-])cc2)C(O)C(O)C(O)CO)cc1` (stereo unspecified), with 98% (active); and `c1ccc2c(c1)CNc1ccccc1-2`, with 66% (inactive).

The assay is the same for the next values; noted with them: S. cerevisiae sgs1 mgt1 strain, at 50.0 µM, stronger effect = higher value.
For `COc1ccc2[nH]c3c(C)c4ccncc4c(C)c3c2c1`, the growth inhibition was 93.2% (active) and 99.4% (active).
Same read-out and setting: under `Cc1cc(NS(=O)(=O)c2ccc(N=Nc3cc(N=Nc4ccc(S(=O)(=O)Nc5cc(C)nc(C)n5)cc4)c4c(NC(=O)C(Cl)Cl)cccc4c3OC(=O)C(Cl)Cl)cc2)nc(C)n1` (tested in a mixture with another compound) stands -23.1% (inactive) and 69.2% (inactive); under `Oc1cc2c(cc1C(c1ccc3c(c1)OCO3)N1CCN(C(c3ccc4c(c3)OCO4)c3cc4c(cc3O)OCO4)CC1)OCO2` (stereo unspecified), 78.2% (active).
Regarding `O=[N+]([O-])c1ccc(N/N=C/CC(O)(C(F)(F)F)C(F)(F)F)c([N+](=O)[O-])c1`, the growth inhibition was 91.8% (active).
Same read-out and setting: then `CCCc1cc(=O)oc2c3c(c4c(c12)OC(C)(C)CC4)O[C@@H](C)[C@H](C)[C@H]3O`, with 3.65% (inactive) and 89.6% (active); and `O=Cc1cc(Br)ccc1O`, with 95.9% (active) and 96.3% (active); and `Cc1n(-c2ccccc2)c2c([n+]1Cc1ccc([N+](=O)[O-])cc1)C(=O)c1ccccc1C2=O`, with 88.5% (active).
Still for that read-out and setting: then `Nc1ncnc2c1ncn2CCCl`, with 14.3% (inactive); and `CN(C)CCCN=c1c2ccccc2n(O)c2cccc([N+](=O)[O-])c12`, with 46.9% (inactive); and `CCOc1ccc2ccccc2c1C(Cc1ccc(Cl)cc1)NCCO` (stereo unspecified), with 94.3% (active).
Still for that read-out and setting: then `COc1ccc(Oc2ccccc2N)cc1`, with 69.3% (inactive).
As for `O=C1C(Cl)=C(Cl)C(Cl)(Cl)C(Cl)=C1Cl`, the growth inhibition was 97.7% (active) and 66.2% (inactive).
`CCC(C)(C)c1cc(O)c(C(C)(C)CC)cc1O`: the growth inhibition was 11.3% (inactive) and 88% (active).
In the case of `CC[C@](O)(CC(=O)O[C@H]1C(=O)O[C@@H]2C[C@H]3C(C)=CC(=O)[C@@H](O)[C@]3(C)[C@H]3[C@@]4(O)OC[C@]32[C@@H]1[C@@H](C)[C@H]4O)C(C)C`, the growth inhibition was 88.9% (active).
Same read-out and setting: under `Nc1ccccc1Oc1ccc(Cl)cc1Cl` stands 93% (active).
Still for that read-out and setting: then `O=C1Nc2ccccc2C1(O)C/C(=N/O)c1ccc2ccccc2c1` (stereo unspecified), with 49.5% (inactive); and `NNC(=O)c1ccc(NC(=O)CSc2nc3ccccc3s2)cc1`, with 96.2% (active); and `C[C@H]1CC[C@H]([C@@H](C)[C@H]2[C@@H](O)C[C@H]3[C@@H]4CC[C@H]5C[C@@H](O)CC[C@]5(C)[C@H]4CC[C@]23C)NC1`, with 92.5% (active) and 85.7% (active).
Take `CC(C)(c1ccc(O)cc1)c1ccc(O)cc1`: the growth inhibition was 78.1% (active) and 64.6% (inactive).
Same read-out and setting: under `O=C1/C(=C/c2ccc(Cl)cc2)CNC/C1=C\c1ccc(Cl)cc1` stands 87.2% (active) and 86.7% (active); under `CCN(CC)c1ccc(/C=C/c2ccnc3ccccc23)cc1`, 99.1% (active) and 98.5% (active).
Same read-out and setting: under `Oc1ccc(/C=N/NC(=S)NN2CCOCC2)nc1` stands 89% (active).
Still for that read-out and setting: under `COc1ccc(-c2c(C#N)c(-c3ccc(C)cc3)n(NS(=O)(=O)c3ccccc3)c(=O)c2C#N)cc1` stands 50.8% (inactive); under `c1ccc(-c2[nH]c3ccccc3c2-c2ccccn2)cc1`, 95.6% (active).
On to `Nc1cc2c(cc1Cl)[nH]c(=O)c1cc(Cl)ccc12`, for which the growth inhibition was 18.3% (inactive).
For the compound `C1=C(c2ccccc2)N(CCc2ccccc2)C(c2ccccc2)=CN1Cc1ccccc1`, the growth inhibition is 98.6% (active).
On the same count and under the same terms, under `COC(=O)c1nnn(-c2ccc(S(N)(=O)=O)cc2)c1N` stands 53.5% (inactive); under `O=C1C(CN2CCOCC2)CCCC1CN1CCOCC1` (stereo unspecified), 10.8% (inactive) and 24.9% (inactive); under `O=Cc1cc([N+](=O)[O-])cc(CCl)c1O`, 15.2% (inactive).
Still for that read-out and setting: then `CCOC(=O)c1ccc(NCc2ccc3ccccc3n2)cc1`, with 79.4% (active); and `OC(c1nc2ccccc2[nH]1)C(O)C(O)C(O)c1nc2ccccc2[nH]1` (stereo unspecified), with -18.4% (inactive) and 17.9% (inactive); and `O=[N+]([O-])c1ccc(N/N=C(/C=N/Nc2ccc([N+](=O)[O-])cc2)C(O)C(O)C(O)CO)cc1` (stereo unspecified), with 97.7% (active) and 97% (active).
The same measure, in the same setting: then `c1ccc2c(c1)CNc1ccccc1-2`, with 83.5% (active).
